Screens as filed in PubChem BioAssay.
RAD52 inh: blocks human RAD52 DNA annealing; recombinant RAD52 DNA annealing, FRET fluorescence; hit rate 0.46% among 360,000; AID 651710; inhibition, % at 18.7 µM;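 active = every replicate showing at least 50% inhibition; inconclusive = mean inhibition at least 50% but not in every replicate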
AF4-AF9 inh: blocks AF4 peptide binding to human AF9. AlphaScreen, biotin-AF4 peptide binding to FLAG-AF9. inhibition, % at 10 µM. hit rate 0.47% among 350,000;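 active = every replicate reaching a set inhibition limit, whatever the replicate mean, cut at about 25% in these data; inconclusive = mean inhibition reaches that limit but some replicates miss it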;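 note: 0% = plate neutral control median and 100% = total signal loss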
dFosB activator: mouse delta FosB homodimer activation | hit rate 0.99% among 340,000 | P13346 | AID 493131 | activation, % at 25 µM | purified delta FosB, TAMRA-CDK5 oligo fluorescence polarization; percent of positive-control signal above neutral wells;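 active = mean activation above about 17%, with every replicate also reaching it, limit read from the data, passing the limit was not always enough; inconclusive = only one of the two conditions met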
Target sequence (P13346 whole entry, looked up): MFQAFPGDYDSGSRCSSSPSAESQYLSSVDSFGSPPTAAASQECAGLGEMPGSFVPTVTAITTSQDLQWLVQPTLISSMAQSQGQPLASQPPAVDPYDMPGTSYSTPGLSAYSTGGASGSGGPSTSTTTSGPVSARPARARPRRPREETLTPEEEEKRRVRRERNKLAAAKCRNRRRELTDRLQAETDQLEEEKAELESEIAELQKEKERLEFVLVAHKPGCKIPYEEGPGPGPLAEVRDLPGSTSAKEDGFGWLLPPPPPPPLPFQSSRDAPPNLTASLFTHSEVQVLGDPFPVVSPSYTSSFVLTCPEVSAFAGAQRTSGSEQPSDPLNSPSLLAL
INS-1E GSIS act: primary screen for activators of insulin secretion dependent on glucose, INS-1E cells, GLuc reporter luminescence; hit rate 0.61% among 370,000; activation, % at 16.6 µM; INS-1E GLuc reporter insulin secretion, 2-3 h; AID 743287;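 active = lowest replicate activation of at least 40%, so every replicate reaches that level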;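 note: 0% = median of neutral control wells and 100% = median of IBMX positive control wells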
RAD54 inh: RAD54 (human) branch migration inhibition | RAD54 Holliday junction branch migration, FAM/BHQ fluorescence | inhibition, % at 10.4 µM | hit rate 0.14% among 360,000;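 active = mean normalized replicate activity at least 40 and at least half of replicates scoring 40 or more; inconclusive = only one of the two criteria met; inactive = mean below 40 and under half of replicates reaching 40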;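 note: 0% = median of neutral control wells and 100% = median of positive control wells; inhibitors cause a drop in the FAM fluorescence signal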
DENV2 CPE rescue: DENV2-induced cell death inhibition. DENV2-infected cells, cytopathic effect rescue, plate reader. CPE inhibition, % at 9.99 µM. hit rate 1.7% among 350,000; in the data active = CPE inhibition above about 20%, passing the limit was not always enough; inconclusive = no clear call, values can overlap the other calls; tested in BHK-21 cells;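 note: 0% = median of neutral control wells and 100% = median of positive control wells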
* hit, by the source's call; ? = inconclusive; nt = not tested or not shown; ! = not confirmed by another sample. Most compounds without a hit are left out; they make up all but 3.1% or so of the library.

SMILES | RAD52 inh | AF4-AF9 inh | dFosB activator | INS-1E GSIS act | RAD54 inh | DENV2 CPE rescue
COc1ccc(Nc2nc(NCc3ccco3)nc(N/N=C/c3ccccc3)n2)cc1 | nt | nt | 29* | nt | -4 | nt
Cc1ccccc1-c1cnc2c(c1)C(=O)N([C@H](C)CO)C[C@@H](C)[C@@H](CN(C)C(=O)CN(C)C)O2 | 3 | -2 | nt | 8 | 12 | 11
COCC#Cc1ccc([C@@H]2[C@H]3CN(S(=O)(=O)c4ccccc4F)CCCCN3[C@H]2CO)cc1 | -2 | -3 | nt | -11 | -13 | 33*
Cc1noc(C)c1S(=O)(=O)Nc1ccc2c(c1)C(=O)N([C@@H](C)CO)C[C@H](C)[C@@H](CN(C)Cc1ccncc1)OCCCC[C@@H](C)O2 | 4 | 1 | nt | -1 | 3 | 22*
C[C@@H]1CCCCO[C@H](CN(C)Cc2ccccc2)[C@H](C)CN([C@@H](C)CO)C(=O)c2cc(NC(=O)c3ccccc3)ccc2O1 | nt | nt | nt | -21 | -5 | 27*
CC(=O)N1[C@H](CO)[C@@H](c2ccccc2)C12CN(C(=O)c1ccc3c(c1)OCO3)C2 | 4 | -1 | nt | -12 | nt | 55*
C[C@@H]1CN([C@@H](C)CO)C(=O)Cc2cc(N(C)C)ccc2O[C@H]1CN(C)S(=O)(=O)c1ccc(F)cc1 | 14 | 5 | nt | -2 | -25 | -8
COc1ccc(C#Cc2cnc3c(c2)C(=O)N([C@H](C)CO)C[C@H](C)[C@H](CN(C)CC2CCCC2)O3)cc1 | -3 | 4 | nt | nt | 6 | 40*
CN(C)C(=O)c1cccc(-c2ccccc2[C@H]2[C@@H](C#N)N(C(=O)C3CCC3)[C@@H]2CO)c1 | -7 | 1 | nt | 6 | nt | -2
CC(=O)Nc1ccc2c(c1)C(=O)N(C)[C@H]1CC[C@H](CC(=O)NCc3ccc4c(c3)OCO4)O[C@H]1CO2 | nt | nt | nt | 8 | -3 | 0
Cc1ccc(CN2C(=O)CCC2(C)c2nnnn2-c2c(C)cccc2C)cc1 (stereo not drawn) | 1 | 2 | nt | -29 | nt | -4
Cc1ccccc1S(=O)(=O)N1CCCCN2[C@H](CO)[C@H](c3ccc(-c4ccccc4)cc3)[C@H]2C1 | 73* | 0 | nt | nt | 5 | -3
C[C@@H]1CN([C@H](C)CO)C(=O)c2cc(NS(=O)(=O)c3cn(C)cn3)ccc2O[C@@H](C)CCCCO[C@@H]1CN(C)C(=O)c1ccncc1 | -5 | -4 | nt | 14 | nt | -9
Cc1cc(SCC(=O)NCCN2C(=O)CSC2=O)nc2c(C)cccc12 | nt | nt | -3 | 46* | nt | nt
NC(=O)[C@@H]1CC2(CC(c3cccc(NC(=O)COc4ccc(Cl)cc4)c3)=NO2)CN1C(=O)c1ccccc1 (stereo partly drawn) | -2 | -22 | -24 | nt | 4 | 66*
COCC#Cc1ccc([C@@H]2[C@@H](CO)N3C(=O)CN(C(=O)Nc4ccccc4F)C[C@H]23)cc1 | -11 | -3 | nt | 6 | nt | -10
Cc1ccccc1-c1ccc([C@H]2[C@@H](CO)N3CCCCN(C(=O)Nc4ccc(F)cc4)C[C@H]23)cc1 | 7 | 2 | nt | -18 | 1 | -3
CO[C@H]1CN(C)C(=O)c2cc(NC(=O)CC(F)(F)F)ccc2OC[C@H](C)N(C(=O)C2CCOCC2)C[C@@H]1C | -36 | -2 | nt | -1 | nt | 27*
NC(=O)CC(NC(=O)Cc1cccc2ccccc12)c1ccc(NCc2ccccn2)c([N+](=O)[O-])c1 (stereo not drawn) | 7 | 0 | -4 | 9 | 1 | ?
C[C@@H]1CN([C@H](C)CO)C(=O)c2cc(NC(=O)CCCN(C)C)ccc2O[C@@H](C)CCCCO[C@@H]1CN(C)C(=O)NC1CCCCC1 | -42 | -1 | nt | 18 | -7 | 3
O=S(=O)(NC[C@@H]1N[C@H](CO)[C@@H]1c1ccc(C2=CCCC2)cc1)c1ccccc1 | -38 | -1 | nt | 2 | 1 | -11
COC(=O)c1ccc2c(=O)n(Cc3ccc(C(=O)NCCCN4CCC(C)CC4)cc3)c(=S)[nH]c2c1 | 24 | 4 | 1 | -14 | nt | 9
CC(=O)N1CC(=O)N2[C@H](CO)[C@@H](c3ccc(C#Cc4cccnc4)cc3)[C@@H]2C1 | -9 | -1 | nt | -13 | nt | 26*
CCOC(=O)c1c(C)n(-c2ccc(C)cc2)c2ccc(O)c(CN(C)C)c12 | 43 | 17 | -4 | -9 | 37 | -2
O=C1OCCN1/N=C/c1ccc([N+](=O)[O-])o1 | -29 | -6 | 4 | -2 | -7 | 0
SMILES | RAD52 inh | AF4-AF9 inh | dFosB activator | INS-1E GSIS act | RAD54 inh | DENV2 CPE rescue
O=C(Nc1ccc(Cl)cc1)c1nc[nH]c1C(=O)NCCN(CCNC(=O)c1[nH]cnc1C(=O)Nc1ccc(Cl)cc1)CCNC(=O)c1[nH]cnc1C(=O)Nc1ccc(Cl)cc1 | nt | nt | ? | nt | -10 | nt
CCNC(=O)C1(C)CCN(Cc2noc(-c3c(C)noc3C)n2)C1 (stereo not drawn) | 6 | -6 | nt | 5 | -3 | 45*
C[C@H](CO)N1C[C@H](C)[C@H](CN(C)C(=O)c2cnccn2)Oc2ncc(/C=C/c3ccccc3)cc2C1=O | -5 | 0 | nt | 10 | 5 | -4
O=C(NCCc1c[nH]c2ccccc12)/C(=C/c1ccco1)NC(=O)c1ccco1 | -7 | -2 | 4 | 22 | nt | -5
O=C(Nc1ccccc1F)N1[C@@H]2CNc3ccccc3[C@@H]2[C@@H]1CO | -32 | -1 | nt | 2 | 10 | 1
C[C@H]1CN([C@@H](C)CO)C(=O)c2cccc(NC(=O)c3ccncc3)c2O[C@H]1CN(C)Cc1ccc(C(=O)Nc2ccccc2N)cc1 | 19 | -17 | nt | 6 | nt | 44*
Cc1cccc(S(=O)(=O)N2C[C@@H]3N[C@H](C2)C3c2ccc(-c3ccccc3F)cc2)c1 (stereo partly drawn) | 80*! | -1 | nt | 81*! | nt | 3
CC(=O)Nc1nc(NCc2ccccc2Cl)n(-c2ccccc2)n1 | 6 | 0 | 8 | 77* | 0 | 3
COc1ccc(CNC(=O)C[C@H]2C(=O)N(Cc3ccccc3)C[C@@H]2Cc2ccccc2)cc1 | -7 | -1 | 2 | -5 | 2 | 30*
Cn1cc(CC(=O)Nc2ccc(Oc3cccnc3)cc2)c2ccccc21 | -78 | nt | nt | -1 | nt | -3
Cc1ccccc1S(=O)(=O)N1CC(=O)N2[C@@H](CO)[C@H](c3ccc(C#CCN(C)C)cc3)[C@@H]2C1 | 1 | -1 | nt | -2 | nt | 14
COCCCNc1ccc([N+](=O)[O-])cc1C(=O)Nc1cccc(C)n1 | -11 | 1 | -9 | 45* | nt | nt
C[C@@H]1CN([C@H](C)CO)C(=O)c2cc(NC(=O)Nc3ccc(F)cc3)ccc2O[C@@H](C)CCCCO[C@H]1CN(C)C | -1 | -1 | nt | 1 | -5 | 42*
COc1ccc(S(=O)(=O)N(C)C[C@H]2OCCCC[C@H](C)Oc3ccc(NC(=O)c4ccncc4)cc3C(=O)N([C@H](C)CO)C[C@@H]2C)cc1 | 2 | -1 | nt | 4 | -8 | -5
